FLuc counter: qHTS profiling assay for firefly luciferase inhibitor/activator using purifed enzyme and Km concentrations of substrates (counterscreen for miR-21 project); Luciferin 4-monooxygenase (Photinus pyralis), P08659; Potency, µM (highest dose often 57.5 µM), without a hit: at the highest dose activity change, negative = inhibition, hits mostly inhibitors; hit rate 6.9% among 360,000; AID 588342, 2011; purified FLuc, Km substrates, luminescence inhibition;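 further: plate controls were vehicle for no effect and reference inhibitor for full effect; nearly all actives have a fitted effect of over 55% in size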
Target sequence (P08659 whole entry, looked up): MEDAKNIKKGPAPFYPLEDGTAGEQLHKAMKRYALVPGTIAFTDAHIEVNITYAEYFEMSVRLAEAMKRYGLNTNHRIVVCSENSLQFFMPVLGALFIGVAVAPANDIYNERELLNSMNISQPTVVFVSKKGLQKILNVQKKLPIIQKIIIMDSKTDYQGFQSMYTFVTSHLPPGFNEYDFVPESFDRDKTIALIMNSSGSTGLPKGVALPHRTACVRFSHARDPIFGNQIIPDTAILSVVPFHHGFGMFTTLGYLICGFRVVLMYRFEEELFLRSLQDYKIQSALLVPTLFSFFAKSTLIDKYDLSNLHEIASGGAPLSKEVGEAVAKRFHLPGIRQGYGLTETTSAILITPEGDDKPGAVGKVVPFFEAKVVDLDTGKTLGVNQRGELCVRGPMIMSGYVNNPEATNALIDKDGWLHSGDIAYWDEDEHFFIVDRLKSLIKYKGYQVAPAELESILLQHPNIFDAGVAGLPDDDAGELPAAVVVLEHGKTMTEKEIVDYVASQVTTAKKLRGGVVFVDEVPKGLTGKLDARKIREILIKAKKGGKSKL
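Purified P. pyralis luciferase (10nM final) with 10uM D-luciferin and 10uM ATP (Km levels) in 50mM Tris acetate pH 7.5, 10mM Mg acetate, 0.01% Tween-20, 0.05% BSA; qHTS 6-point titration, ~60 µM downward; luminescence read.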
ELG1 genotoxic: qHTS screen for small molecules that induce genotoxicity in human embryonic kidney (HEK293T) cells expressing luciferase-tagged ELG1; HEK293T ELG1-luciferase reporter, luminescence, 16 h; Potency, µM (doses to about 46 µM), without a hit: at the highest dose activity change, positive = activation, most hits filed as activators; hit rate 1.3% among 330,000; AID 504466, 2011; further: % of control where 0% means no effect; nearly all actives have a fitted effect of over 60% in size
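After overnight (16 hr) compound treatment at 37 °C, ELG1-luciferase HEK293T cells were lysed with ONE-Glo; luminescence quantified 30 min later at room temperature.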
Rab9 promoter act: qHTS Assay for Rab9 Promoter Activators; Huh7 Rab9 promoter-luciferase reporter, luminescence, 24 h; Potency, µM (top dose mostly 9.22 µM), without a hit: at the top dose activation, negative = inhibition, actives largely listed as activators; hit rate 2.8% among 320,000; further: % of control where 0% means no effect; nearly all actives have a fitted effect of over 60% in size
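Rab9 promoter-driven luciferase in stably transfected Huh7 cells; 1500 cells/well rested 2 h, exposed to compound in DMSO for 24 h at 37 °C, 5% CO2. Luminescence read 10 min after adding luciferase reagent at ambient temperature.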
SMN2 splice up: qHTS Assay for Enhancers of SMN2 Splice Variant Expression | HEK293 SMN2-luciferase splicing reporter, luminescence, 30-36 h | Potency, µM (doses to about 46.1 µM), without a hit: at the highest dose activity change, positive = activation, most hits filed as activators | hit rate 2.8% among 210,000 | AID 1458, 2008; further: % of control where 0% means no effect; nearly all actives have a fitted effect of over 55% in size
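HEK293 cells carry an SMN2 minigene-luciferase reporter in which exon 7 inclusion puts luciferase in frame. Cells were seeded at 2000 cells/well, attached for 10-12 hours, then exposed to compounds for 30-36 hours at 37C before ONE-Glo luminescence.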
NPC1 promoter act: qHTS Assay for NPC1 Promoter Activators. hit rate 2.4% among 320,000. AID 485313, 2010. Potency, µM (top dose mostly 9.22 µM), for the others: at the top dose activation, actives largely listed as activators. Huh7 NPC1 promoter luciferase reporter, 24 h; further: % of control where 0% means no effect; nearly all actives have a fitted effect of over 60% in size
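Readout is luciferase luminescence, reflecting NPC1 promoter activation in stably transfected Huh7 cells after 24 h compound exposure at 37 °C in reduced-serum medium with 10% FBS.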
The depositor's hits bear a star; ? = inconclusive; . = no result given; [ ] = remark or other dose. Hits are enriched below; roughly 7.4% of the tested compounds scored in any of these assays. The call rests on the fitted dose curve; in most records, active means well fitted curve in the direction sought with a large enough effect; inconclusive means small, poorly fitted or top-dose-only effect, or another doubt; inactive means no such curve, though single readings can be large; an effect the other way counts as inactive or inconclusive. Potency means the concentration at half of the fitted maximal effect.

SMILES	FLuc counter	ELG1 genotoxic	Rab9 promoter act	SMN2 splice up	NPC1 promoter act
Cc1ccc2c(c1)N[C@H](c1ccc(C(=O)O)cc1)c1cccn1-2	.	.	.	-30%[9.22 µM]	.
Cn1ncc2c(Nc3cccc(F)c3)ncnc21	-5%	.	.	.	.
OB(O)c1ccc(Cl)s1	.	.	.	-13%	.
O=c1c2c(nc3cc(-c4ccc(F)cc4)[nH]n13)CCC2	8.5µM*	18µM*	3.2µM*	7.1µM*	2.5µM*
Cc1cc(C(=O)CSc2nc3ccccc3[nH]2)c(C)n1C	3.4µM*	?	0.45µM*	3.2µM*	0.4µM*
O=C(/C=C/c1cc2ccccc2o1)c1ccccc1O	2.4µM*	?	?	.	?
O=C(Nc1cccc2ccccc12)c1ccccc1Cl	-12%	1%	6%	.	0%
CC1=C(C(=O)Nc2ccccc2Br)C2(CCC(C)CC2)OC1=O (stereo not drawn)	-7%	.	.	-9%	.
Cc1ccc(-n2nc3ccc(NC(=O)C(C)C)cc3n2)cc1	0.95µM*	1.2µM*	0.35µM*	2.2µM*	0.35µM*
O=C(NCc1ccc(Cl)cc1)C(=O)c1cn(CC(=O)N2CCOCC2)c2ccccc12	-17%	6%	-2%	.	-3%
COc1ccccc1C(=O)Nc1cccc(C(=O)OCc2cc(=O)n3nc(C)sc3n2)c1	-8%	.	.	.	.
CSC(=S)N/N=C/c1ccc(Br)cc1	-17%	-2%	-1%	10%	-4%
O=C(CCNS(=O)(=O)c1ccc2c(c1)CCCC(=O)N2)NCc1ccccc1Cl	-1%	.	.	.	.
c1ccc(-c2noc(COc3ccc4c(c3)OCO4)n2)cc1	2.1µM*	9.2µM*	2.8µM*	14µM*	4µM*
Cc1nnc2n(c1=O)N=C(c1ccc(Cl)cc1)CS2	2%	29%	0.5µM*	2µM*	1µM*
CC(=O)Oc1ccc(/C=C2/Oc3ccccc3C2=O)cc1	3.8µM*	?	13%	.	17%
COc1ccc(-c2nc3c4ccccc4n(CC(=O)N4CCN(c5ccc(F)cc5)CC4)c(=O)n3n2)cc1	0%	.	.	.	.
COc1cccc(Cn2c(=O)n(Cc3ccccc3)c(=O)c3c2c2cc(OC)ccc2n3C)c1	-2%	.	.	.	.
O=C(/C=C/c1ccc2c(c1)OCCCO2)c1ccc2ccccc2c1O	2.7µM*	?	?	-34%	3.2µM*
Cc1nc(N=Nc2ccc(O)cc2)n[nH]1	17µM*	?	?	.	3.2µM*
COc1ccc2c(c1)c1c(c(=O)n(-c3cccc(C)c3)c(=O)n1Cc1cccc(Cl)c1)n2C	-4%	.	.	.	.
Cc1c(Cl)cccc1NC(=O)CSc1nc(=O)n(Cc2ccncc2)c2c1CCC2	-2%	.	.	.	.
Cc1ccc(C(=O)Nc2nc(COc3ccccc3)cs2)s1	17µM*	.	.	-28%	.
CCn1c(SC(C)C(=O)Nc2ccc3c(c2)OCCO3)nnc1C1CC1 (stereo not drawn)	24µM*	0%	2%	.	0%
Cc1ccc(C(=O)Nc2ccc(Br)c(C(F)(F)F)c2)cc1	13µM*	-1%	?	33%	?
SMILES	FLuc counter	ELG1 genotoxic	Rab9 promoter act	SMN2 splice up	NPC1 promoter act
COc1ccc(-n2c(=O)c(CCc3ccccc3)nc3cnc(N(C)C)nc32)cc1	.	.	.	4%	.
COc1cccc(N=Cc2c(O)c3ccccc3oc2=O)c1	1.9µM*	0%	6%	.	0%
CNc1ccc(/C=C/C(=O)c2ccc3c(c2)OCCO3)cc1[N+](=O)[O-]	6µM*	?	-7%	-8%	2%
CC(=O)Nc1nc(-c2ccc3c(c2)CC(C)N3C(=O)C2CC2)c(C)s1 (stereo not drawn)	?	-8%	3%	.	8%
COc1ccc(/C=N/NC(=O)c2ccc3c(c2)OCO3)cc1	5.4µM*	10%	26%	.	27%
O=C(COc1ccccc1Cl)Nc1cccnc1	19µM*	?	?	.	?
O=C(Nc1cccc(-c2ccc(N3CCOCC3)nn2)c1)c1ccc(Cl)cc1	2.1µM*	?	?	.	?
Cc1nn(Cc2c(F)c(F)c(F)c(F)c2F)c(C)c1NC(=O)c1cccc(COc2ccccc2Cl)c1	6µM*	?	0.35µM*	10µM*	0.5µM*
O=C1/C(=C/c2ccco2)SC(=S)N1CC1CCCO1 (stereo not drawn)	17µM*	7%	21%	.	-2%
Clc1ccc2[nH]c3c(NCC4CCCO4)ncnc3c2c1 (stereo not drawn)	?	-9%	1%	.	0%
CC1(C)C2CC=C(/C=N/NC(=O)c3ccccc3O)C1C2 (stereo not drawn)	7.6µM*	0%	-3%	-15%	-1%
C=C(C)CN(CC)c1nc(N)c2c(N)nc3c(c2c1C#N)CC(=O)N3C12CC3CC(CC(C3)C1)C2	-2%	-1%	-1%	-7%	-2%
COc1cccc(-c2nc(-c3ccccn3)no2)c1OC	13µM*	9.2µM*	2.5µM*	13µM*	3.5µM*
COc1cccc(/C=N/N=C(\N)c2nonc2N)c1O	?	18µM*	2.5µM*	?	?
O=C(Nc1ccccc1)c1ccn[nH]1	11µM*	?	2.5µM*	13µM*	3.5µM*
O=C(Nc1ccccc1C(=O)O)c1ccccc1	?	17%	-3%	12%	2%
CCc1c(C(=O)Nc2ccc(OC)cc2)[nH]c(C)c1C(C)=O	?	3%	21%	22µM*	14%
Cc1ccc2cc3c(N)nn(C(=O)c4cccc(F)c4)c3nc2c1	-3%	.	.	-9%	.
CC(CC(=O)O)(CC(=O)O)C(=O)O	.	.	.	-9%[9.22 µM]	.
COc1ccc2oc(C(=O)Nc3nc4ccccc4[nH]3)c(C)c2c1	0.43µM*	?	0.32µM*	.	0.35µM*
c1ccc2c(c1)Cn1nc(Cc3nc4c(s3)CCCC4)nc1-2	17µM*	?	?	?	6%
Cc1ccc(C(=O)N/N=c2\sc3ccccc3n2C)cc1	21µM*	0%	13%	9%	20%
C=CCn1c(C)cc(C(=O)CN2C(=O)c3ccccc3S2(=O)=O)c1C	1.5µM*	-4%	-35%	.	-32%
Cc1c(C)c2ccc(OCC(=O)N(C)C)c(C)c2oc1=O	-16%	?	-1%	?	-1%
CC(=O)NCCc1cc2ccc(C)c(C)c2[nH]c1=O	3%	17%	-6%	?	-2%
O=C1CN(C(=O)c2cccc(Br)c2)C(c2ccccc2)c2cc(Cl)ccc2N1 (stereo not drawn)	-3%	.	.	.	.
Cn1nnc2c(N3CCN(c4ccc(F)cc4)CC3)ncnc21	3%	.	.	.	.
Cc1cc(C(=O)COC(=O)c2n[nH]c3ccccc23)c(C)n1C	1.3µM*	1.2µM*	0.5µM*	2.8µM*	2.8µM*
COC(=O)c1nn(-c2ccc(-c3ccccc3)cc2)cc1O	0.34µM*	13%	?	?	?
COc1ccc(-c2csc(Nc3cccnc3)n2)cc1	6µM*	.	.	7%	.

Source: PubChem BioAssay
